HT1080-NT tox: kills 2HG-producing HT-1080-NT fibrosarcoma cells. HT-1080-NT fibrosarcoma viability, CellTiter-Glo ATP luminescence, 48 h. Potency, µM (series often up to 46.1 µM), for the others: at the top dose activity, negative = less viability, actives largely listed as cytotoxic. 1.6% of 360,000 active;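 further: NT is the 2HG producing partner of a matched IDH1 knockdown line; potency means the concentration at half of the fitted maximal effect; 0% = DMSO-treated cells and -100% = media-only wells without cells; nearly all actives have a fitted effect of over 55% in size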
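750 cells/well, RPMI + 5% FBS; 2 h settle, compound pin-transfer, 48 h at 37 degrees C. CellTiter-Glo 10 min RT, luminescence. Normalized to DMSO and media-only wells.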
IL-1B inflam inh: blocks inflammasome-driven IL-1 beta release; THP-1 LPS/ATP IL-1B secretion, AlphaLISA, 16 h; active compounds read low; activity change, % at 57.5 µM; 4.7% of 360,000 active; in the data active means activity change below about -50%; inconclusive means mostly about -30% to -49%
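Secreted IL-1B measured by AlphaLISA bead assay after 16 h compound exposure of THP-1 cells; compounds (final up to 57.5 uM) added 1 h before LPS (250 ng/mL) and ATP (1.25 mM) stimulation; lower signal means less secretion.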
HT1080 IDH1KD tx: HT-1080 IDH1 knockdown cell toxicity (counter line). HT-1080 IDH1 knockdown viability, ATP luminescence, 48 h. Potency, µM (highest dose often 46.1 µM), without a hit: top-dose activity, negative = toxicity, usual class: cytotoxic. 2% of 360,000 active;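 further: potency means the concentration at half of the fitted maximal effect; 0% = DMSO wells and -100% = cell-free medium wells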
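Cytotoxicity counter-line: IDH1KD HT-1080, 48 h, CellTiter-Glo. Curves classed by r2, magnitude and activity.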
12-LOX inh: ALOX12 (human) lipoxygenase inhibition; P18054; Potency, µM (highest dose often 108 µM), inactives show at the top dose activity change, negative = inhibition, actives largely listed as inhibitors; AID 1671190; purified 12hLO, xylenol orange hydroperoxide absorbance; 1.1% of 580,000 active; further: potency means the concentration at half of the fitted maximal effect
Target sequence (P18054 whole entry, looked up): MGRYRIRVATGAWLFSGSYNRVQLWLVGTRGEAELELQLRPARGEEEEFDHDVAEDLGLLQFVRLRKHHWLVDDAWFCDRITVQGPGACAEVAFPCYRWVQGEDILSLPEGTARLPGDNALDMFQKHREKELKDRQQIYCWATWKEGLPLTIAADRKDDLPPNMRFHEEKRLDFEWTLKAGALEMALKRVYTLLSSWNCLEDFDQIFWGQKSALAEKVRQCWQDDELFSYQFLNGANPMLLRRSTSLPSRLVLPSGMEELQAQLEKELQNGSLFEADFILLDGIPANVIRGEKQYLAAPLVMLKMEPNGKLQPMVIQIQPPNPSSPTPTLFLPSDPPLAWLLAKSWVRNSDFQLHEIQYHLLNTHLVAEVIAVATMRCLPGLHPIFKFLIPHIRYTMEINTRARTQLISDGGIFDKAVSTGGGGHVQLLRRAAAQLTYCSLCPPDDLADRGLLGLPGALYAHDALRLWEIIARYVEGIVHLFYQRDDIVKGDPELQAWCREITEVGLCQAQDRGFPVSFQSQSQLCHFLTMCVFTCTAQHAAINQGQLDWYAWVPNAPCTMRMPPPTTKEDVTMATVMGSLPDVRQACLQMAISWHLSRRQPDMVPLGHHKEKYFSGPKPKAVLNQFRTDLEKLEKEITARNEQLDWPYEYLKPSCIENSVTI
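Hydroperoxide product was detected by ferrous iron/xylenol orange as the 573 to 405 nm absorbance ratio. Arachidonic acid at 40 uM (final) was turned over for 30 min at room temperature by 150 nM human 12hLO, pH 7.0 Hepes buffer, after 15 min compound preincubation.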
TDP1 cell CPT: DT40-hTDP1 cell growth loss with CPT. chicken DT40 Tdp1-/-;hTDP1 cells + 20 nM CPT, ATP luminescence, 48 h. Potency, µM (highest dose often 46.2 µM), for inactives: at the top dose activity change, negative = growth inhibition, usual class: inhibitors. 12% of 420,000 active; further: potency means the concentration at half of the fitted maximal effect; nearly all actives have a fitted effect of over 55% in size
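Chicken DT40 Tdp1-/- cells stably complemented with human TDP1 were seeded at 400 cells/well in medium containing 20 nM camptothecin, exposed to pin-transferred compounds, and grown at 37 °C for at least 48 hr. Viability was read as ATP luminescence.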
TDP1 cell noCPT: qHTS for Inhibitors of human tyrosyl-DNA phosphodiesterase 1 (TDP1): qHTS in cells in absence of CPT; DT40 Tdp1-/- hTDP1 cells, no CPT, ATP luminescence, 48 h; Potency, µM (doses to about 46.2 µM), for the others: top-dose activity change, negative = growth inhibition, most hits filed as inhibitors; 15% of 420,000 active; AID 686978, 2013; further: potency means the concentration at half of the fitted maximal effect; nearly all actives have a fitted effect of over 55% in size
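Compound effects on proliferation are scored in DT40 Tdp1-/-;hTDP1 cells in the absence of CPT. ATP levels (CellTiter-Glo luminescence) are recorded after a ≥48 hr, 37 °C incubation.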
Active calls of the source: *; i = inactive; ? = inconclusive; . = no result given; [ ] = remark or other dose. Shown is part of a subset that was picked to be rich in hits. Unless noted, the call rests on the fitted dose curve; in most records, active means well fitted curve in the direction sought with a large enough effect; inconclusive means small, poorly fitted or top-dose-only effect, or another doubt; inactive means no such curve, though single readings can be large; an effect the other way counts as inactive or inconclusive. Unless noted, on the % scale 0 is the no-effect control and ±100 the full control effect.

SMILES	HT1080-NT tox	IL-1B inflam inh	HT1080 IDH1KD tx	12-LOX inh	TDP1 cell CPT	TDP1 cell noCPT
COc1cccc(CNC(=O)c2cccc3ccccc23)c1	.	.	.	9%	.	.
CCCCCN1C(C(=O)c2ccccc2)=C(NC(=O)c2ccc(OC)cc2)c2ccccc2S1(=O)=O	.	.	.	-16%	?	23µM*
CC(C)NC(=O)CCn1cnc2sc3c(c2c1=O)CCCC3	.	.	.	-5%	.	.
COc1ccc(-n2c(SCC(=O)Nc3ccc(C(N)=O)cc3)nc3ccccc3c2=O)cc1OC	?	?	-15%	0%	-12%	-25%
CC(C)(C)c1ccc(C(=O)N2CCC2(C)C(=O)NCc2cccs2)cc1 (stereo not drawn)	?	0	?	0%	6.5µM*	0.65µM*
CCn1cnc2c1c(=O)n(CC(=O)NC(=O)NCc1ccccc1)c(=O)n2Cc1ccccc1	.	.	.	-3%	.	.
COc1cccc(-c2nnc3n2N=C(C(C)(C)C)CS3)c1	?	-93*	?	-19%	16µM*	9.2µM*
Cc1noc(C)c1[S+](=O)([O-])N1CCC(N2Cc3ccccc3C2=O)CC1	.	.	.	8%[6.33 µM]	.	.
O=C(NCCC1=CCCCC1)c1ccc2c(c1)N(Cc1ccccc1)C(=O)CS2	?	?	-24%	23%	?	21µM*
CC/C=C\CCCCO	.	.	.	25%[176 µM]	.	.
COc1ccc(NC(=O)N(C)CC2CCOCC2)cc1Cl	.	.	.	12%	.	.
CCCN(Cc1ccccc1)C(=S)Nc1ccc(F)cc1	15%	-10	1%	?	13%	-11%
Cc1ccc(C)c(NC(=O)CCc2c[nH]c3ccccc23)c1	.	.	.	-15%	.	.
O=C(O)C1CCN(C(=O)N2CC3CC(C2)[C@H]2CCCC(=O)N2C3)CC1 (stereo partly drawn)	.	.	.	14%	.	.
COc1ccc(OC)c(CC(=O)N2CCc3cc(OC)c(OC)cc3C2)c1	0%	-2	-3%	1%	0.13µM*	?
CCN(c1ccccc1)S(=O)(=O)c1ccc(C(=O)N2CCOCC2)cc1	11%	7	8%	6%	-13%	-1%
CCOC(=O)N1CCN(S(=O)(=O)c2ccc(C(=O)N(CCCN(C)C)c3nc4ccc(OC)cc4s3)cc2)CC1	-4%	?	-4%	i	?	?
CCOC(=O)C1CCN(Cc2ccc(OC)c(OCc3ccccc3)c2)CC1	-8%	5	-3%	?	13µM*	18µM*
O=C(c1ccccc1F)N1CCN(c2cccc(C(F)(F)F)c2)CC1	-2%	-23	1%	-28%	?	16µM*
Brc1ccc(CNc2ccc3ncccc3c2)cc1	-10%	-13	-10%	-35%	21µM*	12µM*
Cc1ccc(Cc2c(-c3ccc(C)cc3)nc3c(C)cc(Br)cn23)cc1	?	0	-30%	?	16µM*	16µM*
COc1ccc(C(c2nnnn2C2CCCC2)N2CCc3ccccc3C2)cc1OC (stereo not drawn)	6%	?	-6%[9.24 µM]	?	?	?
Cc1cc(C)c(C)c(S(=O)(=O)N2CCC(C(=O)Nc3ccccc3N3CCOCC3)CC2)c1C	8%	-7	7%	-1%	?	15µM*
CC(NC(=O)CC(c1ccccc1)c1cc(Cl)ccc1O)c1ccccc1 (stereo not drawn)	-15%	?	?	-17%	15µM*	21µM*
CCCCNc1nc(Nc2ccc(C)c(Cl)c2)c2cnn(C)c2n1	?	-66*	-23%	?	23µM*	?
SMILES	HT1080-NT tox	IL-1B inflam inh	HT1080 IDH1KD tx	12-LOX inh	TDP1 cell CPT	TDP1 cell noCPT
Clc1cccc(-c2cc3nc4c(c(N5CCN(c6cnccn6)CC5)n3n2)CCCC4)c1	9%	-15	8%	0%	23µM*	?
CC(C)c1noc(-c2cn(C3CCN(C(=O)c4ccc(C#N)cc4)CC3)nn2)n1	.	.	.	-10%	.	.
Cc1ccc(NC(=S)N/N=C/c2c(C)nn(-c3ccccc3)c2N2CCCC2)cc1	5%	30	22%	?	12%	?
O=C(C(=Cc1ccc(F)cc1)C(=O)c1ccccc1)c1ccccc1	?	-112*	?	-1%	?	16µM*
COc1ccc(C(=O)C(C)OC(=O)c2cc3cccc(OC)c3oc2=O)cc1 (stereo not drawn)	.	.	.	11%	.	.
O=[N+]([O-])c1ccc(C[n+]2ccccc2)cc1	2%	14	9%	-1%	-10%	-2%
Cn1nccc1CN1CCC2(CC1)CC(=O)c1ccccc1O2	.	.	.	49%[176 µM]	.	.
CC(C)CC(=O)c1sc(Nc2ccccc2)nc1N	.	.	.	-6%	.	.
CC(C)NC(=O)Nc1cccc2c1O[C@H](CN(C)S(=O)(=O)c1ccc(F)cc1)[C@@H](C)CN([C@H](C)CO)C2=O	1%	-5	2%	-8%	16µM*	-28%
O=C(N/N=C/c1c(Cl)nc2ccccn2c1=O)c1cccnc1	2%	0	-14%	3.2µM*	?	?
CN(C)c1ccc(C(I)C(I)c2ccnc3ccccc23)cc1 (stereo not drawn)	.	.	.	.	11µM*	10µM*
CCCCC(C(=O)NC1CCCC1)N(Cc1ccccc1)C(=O)c1snc(C(N)=O)c1N (stereo not drawn)	-25%	-28	-21%	-21%	?	21µM*
Cc1cc(=O)[nH]c(SCC(=O)Nc2ccccc2C)n1	13%	32	17%	0%	-14%	18%
Cc1ccc2cc(CN(CC3CCCO3)C(=S)Nc3ccccc3)c(=O)[nH]c2c1C (stereo not drawn)	?	-53*	?	-22%	2.9µM*	2.6µM*
COc1ccc(CN(C)C(=O)c2cccc(S(=O)(=O)NCc3ccccc3)c2)cc1F	4%	9	3%	3%	-11%	8%
O=C(Nc1nnc(-c2ccc(Cl)cc2)o1)C1CCCCC1	11%	8	-6%	12%	?	18µM*
CCOc1ccc2nc(N(Cc3cccnc3)C(=O)C3CCCCC3)sc2c1	.	.	.	-3%	?	-24%
O=C(NCCN1CCOCC1)c1cccc2c1C(=O)c1ccc(N3CCCC3)cc1S2(=O)=O	23%	1	6%	-15%	5%	-7%
CCOc1ccc(NC(=O)c2oc3ccccc3c2NC(=O)C(C)Oc2ccccc2)cc1 (stereo not drawn)	.	.	.	-27%	?	21µM*
COc1ccc(N2CCN(C(c3cccs3)C(C)NC(=O)c3ccc4c(c3)OCO4)CC2)cc1 (stereo not drawn)	-10%	8	-6%	-8%	?	21µM*

Source: PubChem BioAssay
